Laboratory results published in PubChem BioAssay (EPA / NIEHS).
Records with an inconclusive call do not appear. Calls of active or inactive are those of the source. Rule for the calls: active = hit-call score of the fitted dose curve at least 0.9, where 1 is the maximum; inconclusive = response in the unintended direction; inactive = score below 0.9.

What follows are compounds tested against Glucocorticoid receptor (Homo sapiens) (UniProt P04150) (assay: ATG_GR_TRANS: Attagene TRANS-FACTORIAL HepG2 Assay for human Glucocorticoid Receptor (GR) (AID 2282978;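 note: activators score as hits since higher reporter transcript over DMSO is fitted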)). Conditions: HepG2 Attagene TRANS GR reporter, mRNA transcription.
Glucocorticoid receptor (Homo sapiens), sequence (P04150 whole entry, looked up): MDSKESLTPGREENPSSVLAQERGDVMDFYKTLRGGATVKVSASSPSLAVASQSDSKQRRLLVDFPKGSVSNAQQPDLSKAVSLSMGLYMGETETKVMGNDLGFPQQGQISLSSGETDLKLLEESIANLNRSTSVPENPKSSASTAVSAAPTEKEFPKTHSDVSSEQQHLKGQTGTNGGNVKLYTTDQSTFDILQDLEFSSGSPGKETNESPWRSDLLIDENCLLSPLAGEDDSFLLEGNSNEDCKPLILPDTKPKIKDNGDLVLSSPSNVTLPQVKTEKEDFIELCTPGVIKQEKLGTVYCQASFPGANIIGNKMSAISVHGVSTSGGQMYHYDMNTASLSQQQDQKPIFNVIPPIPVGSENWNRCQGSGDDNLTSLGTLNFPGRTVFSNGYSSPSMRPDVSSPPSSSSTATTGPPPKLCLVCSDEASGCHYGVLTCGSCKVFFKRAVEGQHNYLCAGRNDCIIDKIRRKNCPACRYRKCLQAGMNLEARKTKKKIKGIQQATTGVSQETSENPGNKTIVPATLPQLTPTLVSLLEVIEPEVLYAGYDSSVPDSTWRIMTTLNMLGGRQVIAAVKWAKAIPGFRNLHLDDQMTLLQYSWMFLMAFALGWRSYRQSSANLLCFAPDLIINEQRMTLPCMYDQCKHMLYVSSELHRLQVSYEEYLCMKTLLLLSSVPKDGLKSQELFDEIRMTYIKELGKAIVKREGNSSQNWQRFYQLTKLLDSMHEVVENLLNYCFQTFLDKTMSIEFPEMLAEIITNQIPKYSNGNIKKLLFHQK
Procedure: ATG_TRANS is a cell-based, multiplexed-readout assay that uses HepG2, a human liver cell line, with measurements taken at 24 hours after chemical dosing in a 24-well plate.ATG_GR_TRANS is one of 30 assay component(s) measured or calculated from the ATG_TRANS assay. It is designed to make measurements of mRNA induction, a form of inducible reporter, as detected with fluorescence intensity signals by Reverse transcription polymerase chain reaction (RT-PCR) and Capillary electrophoresis technology.Data from the assay component ATG_GR_TRANS was analyzed into 1 assay endpoint. This assay endpoint, ATG_GR_TRANS, was analyzed in the positive analysis fitting direction relative to DMSO as the negative control and baseline of activity. Using a type of inducible reporter, measures of mRNA for gain-of-signal activity can be used to understand the reporter gene at the transcription factor-level as they relate to the gene NR3C1. Furthermore, this assay endpoint can be referred to as a primary readout, because this assay has produced multiple assay endpoints where this one serves a reporter gene function. To generalize the intended target to other relatable targets, this assay endpoint is annotated to the nuclear receptor intended target family, where the subfamily is steroidal.
Human liver HepG2 cells are transiently transfected with multiple reporter transcription units (MRTUs) in 6-well plates using FuGene 6 reagent (Roche; 3 ml FuGene/1 mg DNA). The MRTU constructs are regulated by a cis-regulating element (promoter). […] A major difference between the CIS and TRANS system is that in CIS activities of endogenous TFs are measured, whereas the TRANS assay evaluates changes in activities of exogenous, chimeric NR-Gal4 proteins. […] At the end of 24 hour incubation, total RNA was isolated using TriZol reagent (Invitrogen). The isolated RNA is then reverse-transcribed using oligo(dT) primer and Mo-MLV reverse transcriptase (Invitrogen) with DNAse I (Ambion) treatment for 30 min. The one-tenth of the produced cDNA was amplified by PCR using Taq DNA polymerase (Invitrogen) and two reporter sequence-specific primers. The PCR products were fluorescently labeled by primer extension with 6-arboxyfluorescein (6-FAM) 5'-labeled reporter sequence-specific primer (2 min at 95 C, 20 s at 68 C and 10 min at 72 C) and these products were digested with 5U of HpaI (New England Biolabs) for 2h at 37 C. The fragments were purified using Qiaquick PCR columns (Qiagen), analyzed on an ABI 3130xL genetic analyzer (Applied Biosystems) with peak positions identified by using a set of X-rhodamine (ROX)-labeled MapMarker1000 molecular weight standards (BioVentures). The raw capillary electrophoresis data was processed using Attagraph software (Attagene).
With `CC(C)C1CCC(Cc2ccc(Cl)cc2)C1(O)Cn1cncn1` (stereo not given) the outcome was “inactive”.
With `CNC` the outcome was “inactive”.
For `CCOP(=S)(OCC)SCCS(=O)(=O)CC`, the outcome was “inactive”.
For `COP(=S)(OC)Oc1c(Cl)cc(C)cc1Cl`, the outcome was “inactive”.
With `ClCC(Cl)CCl` the outcome was “inactive”.
`CC(C)(c1ccc(OCC2CO2)cc1)c1ccc(OCC2CO2)cc1` (stereo not given) was tested, and the outcome was “inactive”.
`CC(=O)[O][Hg][c]1ccccc1` was tested, and the outcome was “inactive”.
`ClC(Cl)=C(Cl)C(Cl)=C(Cl)Cl` was tested, and the outcome was “inactive”.
`ClC1=C(Cl)[C@]2(Cl)[C@H]3[C@H]([C@H]4C=C[C@H]3C4)[C@@]1(Cl)C2(Cl)Cl` was tested, and the outcome was “inactive”.
In the case of `Nc1ccc(-c2ccc(N)c(Cl)c2)cc1Cl`, the outcome is reported as “inactive”.
In the case of `CCC1(c2ccc(N)cc2)CCC(=O)NC1=O` (stereo not given), the outcome is reported as “inactive”.
In the case of `C[C@]12CCC(=O)C[C@@H]1CC[C@@H]1[C@@H]2CC[C@]2(C)[C@@H](O)CC[C@@H]12`, the outcome is reported as “inactive”.
For `CC(=O)c1cc(C(C)(C)C)cc2c1CCC2(C)C`, the outcome was “inactive”.
In the case of `O=c1[nH]c(=O)[nH]c(=O)[nH]1`, the outcome is reported as “inactive”.
For `CN(C)N=O`, the outcome was “inactive”.
In the case of `CC(=O)OC(c1ccccc1)C(Cl)(Cl)Cl` (stereo not given), the outcome is reported as “inactive”.
With `CC(=O)C(Cl)C(=O)N(C)C` (stereo not given) the outcome was “inactive”.
For `CCCCC(CC)CO[N+](=O)[O-]` (stereo not given), the outcome was “inactive”.
With `CC(C)(C)CC(C)(C)c1ccc(O)cc1` the outcome was “inactive”.
`C=C(C)C(=O)[O][Sn]([CH2]CCC)([CH2]CCC)[CH2]CCC` was tested, and the AC50 was 1980 nM (active).
`O=C(OC1CCCCC1)c1ccccc1C(=O)OC1CCCCC1` was tested, and the outcome was “inactive”.
In the case of `N#CCc1ccc(Cl)cc1`, the outcome is reported as “inactive”.
With `C[C@]12CC[C@H](O)CC1=CC[C@@H]1[C@@H]2CC[C@]2(C)C(=O)CC[C@@H]12` the outcome was “inactive”.
In the case of `CCCCCCCCc1ccc(O)cc1`, the outcome is reported as “inactive”.
With `COc1ccccc1OC` the outcome was “inactive”.
`CCC(C)(C)c1ccc(O)c(C(C)(C)CC)c1` was tested, and the outcome was “inactive”.
With `COC(=O)c1sccc1S(=O)(=O)NC(=O)Nc1nc(C)nc(OC)n1` the outcome was “inactive”.
For `COc1ccc(OC)c(C=O)c1`, the outcome was “inactive”.
In the case of `O=S(=O)(c1ccc(Cl)cc1)c1ccc(Cl)cc1`, the outcome is reported as “inactive”.
With `Oc1c(I)cc(I)cc1I` the outcome was “inactive”.
In the case of `Oc1ccc(-c2ccccc2)cc1`, the outcome is reported as “inactive”.
In the case of `C[C@@H](Oc1ccc(Cl)cc1Cl)C(=O)O`, the outcome is reported as “inactive”.
For `O=C1C2(Cl)C3(Cl)C4(Cl)C(Cl)(Cl)C5(Cl)C3(Cl)C1(Cl)C5(Cl)C24Cl` (stereo not given), the outcome was “inactive”.
`O=C1CCCN1` was tested, and the outcome was “inactive”.
With `CC12CC1(C)C(=O)N(c1cc(Cl)cc(Cl)c1)C2=O` (stereo not given) the outcome was “inactive”.
With `CCSC(C)CC1CC(=O)C(C(CC)=NOC/C=C/Cl)=C(O)C1` (stereo not given) the outcome was “inactive”.
For `Cc1ccccc1C(=O)Nc1cccc(OC(C)C)c1`, the outcome was “inactive”.
With `O=P(O)(O)CN(CP(=O)(O)O)CP(=O)(O)O` the outcome was “inactive”.
`CC(=O)C=C(C)C` was tested, and the outcome was “inactive”.
With `CC(C)(C)c1cc(O)ccc1O` the outcome was “inactive”.
